Consider 91 compounds from PubChem BioAssay AID652010 (The Scripps Research Institute Molecular Screening Center, 2013).

About 4,100 (1.1%) of roughly 370,000 compounds were called active. This is one part of a sample in which actives are shown more often than they occur. A number with no mark means an inactive call.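 How the source made its calls: active means inhibition above the mean over all tested compounds plus 3 SD (cut at about 3.6% in these data); inactive means the rest.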

A short description of the test: DAX1 (NR0B1) inhibitors on StAR promoter, primary screen, cell-based, luminescence, SF-1 (NR5A1), full-length DAX-1 (AID 652010).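 Further: 0% = DAX-1 cells with DMSO and 100% = cells lacking DAX-1 with DMSO.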 Particulars: HEK293T StAR-luciferase reporter, SF-1/DAX-1 repression relief; at 6.8 µM; stronger effect = higher value.
As usually defined, the inhibition is the relative decrease from the control value, in per cent. As to `CC(c1nnc(SCC(=O)Nc2sccc2C#N)n1-c1ccc(Cl)cc1)N(C)C` (stereo unspecified), the inhibition is 0.06%. On to `O=C1N(c2ccccc2)C(=Nc2ccccc2)SC12CC2`, for which the inhibition was -0.44%. With `CN(C)CC(=O)N[C@@H]1C[C@@H]2O[C@H](CO)CC[C@@H]2O[C@@H]1CCc1ccc(C#Cc2ccccc2)cc1`, the inhibition was -1.24%. Regarding `COc1ccc(C(=O)Nc2ccc(-n3nncc3C(C)(C)C)cc2)cc1`, the inhibition was -0.32%. For `COc1ccc(C(=O)NC2CCN(C(=O)Nc3ccc(F)cc3)CC2)cc1` the value was -0.44%. Consider `C[C@@H]1ON(C)[C@H]2C[C@H]3c4[nH]c5cccc(-c6ccc7c(c6)OCO7)c5c4CCN3C[C@@H]12`, for which the inhibition was 0.45%. `CC(C)(O)C#Cc1ccc(CNC[C@H]2O[C@@H](n3cnc4c(=O)[nH]c(N)nc43)[C@H](O)[C@@H]2O)s1`: the inhibition is 5.95% (active). For `Cc1nc2ccc(C(=O)N3CCN(C(=O)C(C)(C)C)CC3)cc2n1C1CCCC1` the value was 1.16%; for `FC(F)(F)c1cccc(Cn2ccc3ccc(-c4ccc5ccn(Cc6ccccc6)c5c4)cc32)c1`, -1.01%. For `CCn1c(SCC(C)=O)nc2sc3c(c2c1=O)CCCC3` the value was -0.04%; for `Cc1ccc(/C=C2\CCn3c2nc2cc(C(=O)O)ccc2c3=O)c(C)c1`, -0.46%; for `CNCC(O)c1ccc(O)c(O)c1` (stereo unspecified), 5.84% (active). Take `COC(=O)C1CN(CCc2ccccc2)CCS(=O)(=O)N1Cc1ccc(F)cc1` (stereo unspecified): the inhibition was -0.43%. The same measure for `COC(=O)c1cc(S(=O)(=O)N2CCN(c3ccccc3C)CC2)cn1C`: -1.02%; for `COC(=O)Nc1nc2ccc(C(=O)C3CC3)cc2[nH]1`: 7.48% (active); for `CC(C)(C)n1nc2c(c1NC(=O)c1ccc(S(=O)(=O)N3CCCC3)cc1)CS(=O)C2` (stereo unspecified): -0.67%. For `CCN(C(=O)CSc1cccc[n+]1[O-])c1ccccc1` the value was -1.71%. Turning to `Cc1ccccc1OCC(=O)Nc1ccc2c(c1)ncn2C`, the inhibition is 4.8% (active). For `Cc1ccc(C(=O)Nc2ccc3c(c2)OCCO3)cc1S(=O)(=O)N1CCOCC1` the value was 1.01%; for `CC(NS(=O)(=O)c1ccc(OCC(=O)N2CCCC2)cc1)c1ccccc1` (stereo unspecified), 0.22%. The same measure for `O=C(Nc1cc(-c2nc3ncccc3o2)ccc1Cl)c1ccco1`: -1.38%; for `O=C(C1CCC(=O)N(C2CC2)C1)N1CCN(c2ccc(Cl)cc2)CC1` (stereo unspecified): -0.61%; for `C[C@H](C(=O)N(C)c1ccccc1)[C@@H](O)c1ccc2ccccc2c1`: 0.19%. Consider `COCCCNC(=O)COc1cc(C)c(Cl)c(C)c1`, for which the inhibition was -0.64%. `Cn1c(-c2ccco2)nc2cc3ccccc3cc21`: the inhibition was 4.28% (active).

For `COc1ccc2nc(-c3ccccn3)ccc2c1`, the inhibition was 15.7% (active). For `CCC(C)(C)C1CCC(=NNC(=O)c2ccc(Br)o2)CC1` (stereo unspecified), the inhibition is 1.82%. For `Cc1ccc(C)c(-n2ccnc2SCC(N)=O)c1` the value was -0.07%; for `O=C1CCC2(CCC(c3ccc(Cl)cc3)CC2)N1CCO` (stereo unspecified), -1.36%. In the case of `COC(=O)C1CN(CC(C)C)CCS(=O)(=O)N1Cc1ccc(C)cc1` (stereo unspecified), the inhibition was -0.97%.

As for `CC(c1c[nH]c2ccccc12)c1c(-c2ccccc2)n(C)c2ccccc12` (stereo unspecified), the inhibition is -0.37%. For `O=C(CSc1nnc2n1CCCN2)c1ccccc1` the value was 0.61%; for `O=C(NCCCc1ccccc1)c1cc(COc2c(F)cccc2F)on1`, 1.02%; for `Clc1ccc(-c2cc(-c3ccccn3)on2)c(Cl)c1`, 3.68% (active). As for `COc1ccccc1C(=O)NC1CCCCN(C(C)C)C1=O` (stereo unspecified), the inhibition was -0.1%. For `COc1ccc(Cn2ccc3ccc(-c4ccc5ccn(Cc6ccccc6C)c5c4)cc32)cc1` the value was -0.33%; for `COc1ccc(NCc2nnc(SCc3ccccc3)n2-c2ccc(OC)cc2)cc1`, 0.16%; for `Cc1cc(NC(=O)COn2nnc3ccccc32)no1`, 0.82%. For `CC1CCN(C(=O)COC(=O)c2cc(=O)[nH]c3ccccc23)CC1` the value was 9.38% (active); for `CN1C(=O)C2CC(O)C(SC3CC4C(=O)N(C)C(=O)C4CC3O)CC2C1=O` (stereo unspecified), 0.64%. Turning to `CCOc1ccc2cc(C#N)c(SCC(=O)OC)nc2c1`, the inhibition is 3.71% (active). On to `COc1ccc(-n2c(COc3ccc(C)cc3)nnc2SCC(=O)Nc2ccc(Oc3ccccc3)cc2)cc1`, for which the inhibition was -1.51%. The same measure for `C=CCN(CC=C)C(=O)CN1C(=O)c2ccccc2C1=O`: -0.48%. For `Cc1ccccc1CN1CCCCC(NC(=O)c2cccc(C#N)c2)C1=O` (stereo unspecified) the value was -1.4%; for `COc1ccc(CN2CCCC(C(=O)c3ccc(Cl)cc3)C2)cc1Cn1cncn1` (stereo unspecified), 0.63%.

`Cc1ccc(C(=O)Nc2ccc(C)c(S(=O)(=O)N(C)C)c2)s1`: the inhibition was 4.23% (active).

As for `CCC(C)[C@@H](C(=O)OC)N(CCc1cn(Cc2ccccc2)nn1)S(=O)(=O)c1ccccc1Br` (stereo partly specified), the inhibition was -0.61%. For `Cc1ccc(-n2c(SCC(=O)Nc3ccc(S(=O)(=O)Nc4nccs4)cc3)nnc2-c2ccccn2)cc1` the value was 0.28%. For the compound `COc1ccc(C2C(C(C)=O)=C(O)C(=O)N2c2nccs2)cc1` (stereo unspecified), the inhibition is 0.43%. The same measure for `COC(=O)[C@]12C[C@H](CC(=O)NCc3ccc(C)o3)C(=O)N(CCC3=CCCCC3)C1=C[C@H](C(C)(C)C)O[C@@H]2C`: -0.72%. Turning to `Cc1[nH]nc2c1C(c1ccc(Br)cc1)NC2=O` (stereo unspecified), the inhibition was -0.04%. For `CC(C)(C)NC(=O)Cn1cnc2cc([N+](=O)[O-])ccc2c1=O` the value was 0.18%; for `O=C(CSc1nnc2ccccn12)c1ccccc1`, 4.08% (active).

As for `C/C(=N\NC(=O)c1ccc(NS(=O)(=O)c2cccs2)cc1)c1ccc2ccccc2c1`, the inhibition is 0.35%. As for `O=C1/C(=C\Nc2ccccc2)CCN1c1ncccn1`, the inhibition was 0.43%. The same measure for `CCOC(=O)[C@]12CCCC3=C1N(CCC3)C(=O)[C@@H](CC(=O)NCC13CC4CC(CC(C4)C1)C3)C2`: -1.84%; for `Cc1ccc(-n2c(SCC(=O)Nc3ccc(S(=O)(=O)Nc4nccs4)cc3)nnc2-c2ccncc2)cc1`: -0.77%. The same measure for `Cc1ccc(-c2nnc(SCC(=O)Nc3ccc(Oc4ccccc4)cc3)n2Cc2ccco2)cc1`: -2.13%; for `O=C(CSc1nc2ccccc2nc1N1CCCCC1)N1CCN(S(=O)(=O)c2cccc([N+](=O)[O-])c2)CC1`: 0.77%; for `O=C(CCc1ccccc1)Nc1ccc(NC(=O)C2CC2)nc1`: -0.05%.

Turning to `Cc1cc(OC(=O)NCCc2ccc(F)cc2)ccc1F`, the inhibition is -0.8%. For `O=C(CSc1nc2ccccc2s1)NN=Cc1ccc(O)cc1O` the value was -0.65%; for `COc1ccc(C2Nc3ccccc3C(=O)N2c2ccc(Cl)cc2)cc1Cn1cc([N+](=O)[O-])cn1` (stereo unspecified), 3.84% (active); for `COC(=O)[C@H](C(C)C)N(CCc1cn(Cc2ccccc2)nn1)S(=O)(=O)c1ccc(F)cc1Br`, -1.05%. In the case of `O=C(Nc1ccccc1C(=O)N1CCOCC1)c1ccc(Cl)cc1`, the inhibition is -0.37%. For `O=C(NN=Cc1ccccc1)c1ccccc1` the value was 3.83% (active); for `Cc1nc2cc(NC(=O)Nc3cccc(F)c3)ccc2n1C`, 5.18% (active). For `COC(=O)c1c(C(=O)OC)c2n(c1C)CCS2`, the inhibition is 0.03%. As for `O=C(Nc1ncccc1O)c1ccc(S(=O)(=O)N2CCCC2)cc1`, the inhibition is 10.9% (active). Take `Cc1cc(Br)ccc1NC(=S)NC1CCCC1`: the inhibition was 0.19%.

Take `COc1ccc(-c2ccc(CN3C(C(C)C)C(=O)N(Cc4cn(CC5CCCCC5)nn4)CCS3(=O)=O)cc2)cn1` (stereo unspecified): the inhibition is -0.19%. The same measure for `O=C(c1ccco1)N1CCN(C(=O)c2cc(-c3ccccc3F)no2)CC1`: 0.38%. The same measure for `CN1CCN(c2ccc(NC(=O)c3ccc4c(c3)OCCO4)cc2Cl)CC1`: 4.89% (active). For `O=C(COc1ccc(-c2ccccc2)cc1)NN=C1CCCC1` the value was -1.32%; for `COc1ccc(S(=O)(=O)n2nc(C)c(S(=O)(=O)N3CCOCC3)c2C)cc1`, -0.25%. Consider `CC(C(=O)N1CCc2ccccc21)N(C)CC(=O)Nc1ccc(F)cc1` (stereo unspecified), for which the inhibition was -0.82%. The same measure for `Cc1ccccc1N1CCN(CC(=O)NCc2ccc(Cl)cc2)CC1`: -0.26%. For `CCOC(=O)c1oc2c(CN3CCN(CCO)CC3)c(O)c(CC)cc2c(=O)c1-c1nc2ccccc2s1` the value was 0%. For `COCCNC(=S)N(C)[C@H]1C[C@H]2c3[nH]c4ccccc4c3CCN2C[C@H]1[C@H](C)O` the value was 1.22%. As to `Cc1ccccc1OCC(=O)Nc1ccc(N2CCN(C(=O)C(C)C)CC2)c(Cl)c1`, the inhibition was -2.45%. The same measure for `Cc1cccc(N(CC(=O)Nc2ccc(-c3nc4ccc(C)cc4s3)cc2)S(C)(=O)=O)c1`: 1.57%; for `Cc1sc2ncnc(N3CCC(C(=O)Nc4nc5ccc(Cl)cc5s4)CC3)c2c1C`: 4.32% (active). For `O=C(CN1CCCc2ccccc21)NCc1ccc(F)cc1` the value was -0.22%. For `C=CCn1c(SCC(=O)NCCCO)nc2sc3c(c2c1=O)CCC3` the value was 0.03%; for `CC(NCc1ccco1)C(=O)N1CCCCC1` (stereo unspecified), -0.66%; for `C/C(=N\NC(=O)c1ccccc1F)c1ccccn1`, 6.14% (active).

Take `NN=C(NN=Cc1ccccc1)c1ccccc1`: the inhibition is 0.41%. As to `COC(=O)[C@]12C[C@H](CC(=O)NCCc3ccccc3OC)C(=O)N(Cc3ccccc3)C1=C[C@H](C(C)C)O[C@@H]2C1CC1`, the inhibition is 0.15%. With `CN(C)S(=O)(=O)c1ccc(C(=O)NCC2(N3CCOCC3)CCCCC2)cc1`, the inhibition is 3.47%.

For `COc1cccc(-c2nc3cc(C)ccc3o2)c1`, the inhibition was 4.5% (active). The same measure for `Cc1ccc(CS(=O)Cc2ccc(C(=O)N3CCOCC3)o2)cc1` (stereo unspecified): -0.29%.
